Records with an inconclusive call do not appear. A number with no mark means an inactive call. Calls of active or inactive are those of the source. The call rests on the fitted dose curve; in most records, active means well fitted activation curve with a large enough effect in the repeat runs; inconclusive means weak or mixed curves; inactive means no such curve, though single readings can be large or run the other way.
On the % scale 0 is the no-effect control and ±100 the full control effect; potency means the concentration at half of the fitted maximal effect.

In this test the target is Aryl hydrocarbon receptor (Homo sapiens) (UniProt P35869). Kind of test: qHTS assay to identify small molecule that activate the aryl hydrocarbon receptor (AhR) signaling pathway (AID 743085). Further: nearly all actives have a fitted effect of over 15% in size.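 On activation: HG2L7.5c1 human HepG2 liver cells with stably integrated DRE-driven firefly reporter.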 Conditions: HepG2 AhR-luc (HG2L7.5c1), luciferase, 24 h; series mostly up to 70.3 µM; activation: at the top concentration. Put shortly: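 AhR agonist activity is inferred from enhanced light output of a DRE-controlled firefly luciferase reporter in HepG2 cells, measured with ONE-Glo following 24 h treatment at 37C.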
Chain of Aryl hydrocarbon receptor (Homo sapiens) (P35869 whole entry, looked up): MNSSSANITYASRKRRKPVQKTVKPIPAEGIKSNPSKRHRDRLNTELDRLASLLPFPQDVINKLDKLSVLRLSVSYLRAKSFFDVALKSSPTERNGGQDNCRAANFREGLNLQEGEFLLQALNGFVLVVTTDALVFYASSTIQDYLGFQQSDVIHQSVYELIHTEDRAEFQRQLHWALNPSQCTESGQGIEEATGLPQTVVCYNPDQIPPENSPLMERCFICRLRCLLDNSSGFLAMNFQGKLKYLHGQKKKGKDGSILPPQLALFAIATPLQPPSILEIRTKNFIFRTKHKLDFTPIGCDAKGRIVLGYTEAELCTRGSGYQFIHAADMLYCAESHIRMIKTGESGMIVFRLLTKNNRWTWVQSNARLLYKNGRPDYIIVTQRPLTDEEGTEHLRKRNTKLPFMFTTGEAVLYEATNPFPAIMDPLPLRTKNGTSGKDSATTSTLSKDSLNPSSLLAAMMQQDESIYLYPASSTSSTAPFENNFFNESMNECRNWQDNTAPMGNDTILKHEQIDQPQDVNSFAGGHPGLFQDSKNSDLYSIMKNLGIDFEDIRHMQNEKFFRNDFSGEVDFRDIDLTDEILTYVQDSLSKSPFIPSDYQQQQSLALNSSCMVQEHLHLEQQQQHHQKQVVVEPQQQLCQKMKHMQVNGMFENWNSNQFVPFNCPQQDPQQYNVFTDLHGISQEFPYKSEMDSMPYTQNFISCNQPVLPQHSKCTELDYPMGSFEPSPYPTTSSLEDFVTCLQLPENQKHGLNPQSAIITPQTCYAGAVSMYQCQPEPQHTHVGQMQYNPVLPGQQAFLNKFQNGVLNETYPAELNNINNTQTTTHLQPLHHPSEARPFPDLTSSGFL
In the case of `O=C/C(Cl)=C(/Cl)C(=O)O`, the Potency result is “inactive”. For the molecule `CCCSP(=O)(OCC)SCCC`, the “activation” value was 36.2% [at 95 µM]. For `c1ccc2c(c1)OCC(C1=NCCN1)O2` (stereo unspecified), the “activation” value was -1.74%. Regarding `CC(Cc1ccc(C(C)(C)C)cc1)CN1C[C@@H](C)O[C@@H](C)C1` (stereo partly specified), the “activation” value is 4.72%. Same read-out and setting: with `O=C1c2ccccc2C(=O)C1C(=O)C(c1ccccc1)c1ccc(Cl)cc1` (stereo unspecified) the figure was 4.21%; with `CSCCCN=C=S`, -1.02%. For `c1ccc2cc3c(cc2c1)-c1cccc2cccc-3c12`, the Potency is 0.12 µM (active). In the case of `CCN(CC)c1c([N+](=O)[O-])cc(C(F)(F)F)c(N)c1[N+](=O)[O-]`, the “activation” value was 7.41%. On the same count and under the same terms, with `N#C/C=C/C#N` the figure was -1.13% [at 95 µM]; with `CCCCOCN(C(=O)CCl)c1c(CC)cccc1CC`, -0.0296%; with `CCOCn1c(-c2ccc(Cl)cc2)c(C#N)c(Br)c1C(F)(F)F`, -1.09%. Still for that read-out and setting: then `Oc1cc(Cl)c(Cl)c(Cl)c1`, with -4.19%; and `COc1cc(C=O)cc2c1[C@H](COC(N)=O)[C@]1(OC(C)=O)ON2C[C@H]2[C@@H]1N2C(C)=O`, with -4.27%. On to `COP(=O)(OC)SCn1c(=O)oc2cc(Cl)cnc21`, for which the Potency is 43.3 µM (active). Take `O=[N+]([O-])O.O=[N+]([O-])O.[Cd]`: the “activation” value is -7.4%. Same read-out and setting: then `CS(=O)(=O)c1ccc(C(=O)C2C(=O)CCCC2=O)c([N+](=O)[O-])c1`, with 7.74% [at 95 µM].

Source of the values: PubChem BioAssay (Tox21).
